Gal4-VP16 FLuc = VP16 counterscreen qHTS for inhibitors of ROR gamma transcriptional activity; Drosophila S2 Gal4-VP16 UAS-luciferase, luminescence, 20 h; Potency, µM (titrated, usually from 53.6 µM), for the others: at the top dose activity, negative = inhibition, most hits filed as inhibitors; 3.5% of 310,000 active;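 also: Gal4-VP16 expression switched on by copper sulfate through the metallothionein promoter; nearly all actives have a fitted effect of over 50% in size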
Tau fluor cs = Counterscreen qHTS for Inhibitors of Tau Fibril Formation, Fluorescence Polarization; tau K18 P301L Alexa594 fluorescence, heparin fibrillization; 0.93% of 280,000 active; Potency, µM (top dose mostly 57.7 µM), without a hit: at the highest dose activity change, negative = decrease; also: nearly all actives have a fitted effect of over 55% in size
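Human tau K18 P301L (15 uM unlabeled, 0.24 uM Alexa 594-labeled) in 100 mM sodium acetate pH 7 with 20 uM heparin, 6 hr at 37 C. ThT 30 uM added, 1 hr ambient; Alexa 594 FP and total fluorescence read at 555/632 nm.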
Tau fibril ThT = qHTS for Inhibitors of Tau Fibril Formation, Thioflavin T Binding. recombinant tau K18 P301L (four-repeat tau fragment), heparin-induced fibrillization, ThT fluorescence. 2.1% of 270,000 active. Microtubule-associated protein tau (Homo sapiens), P10636. Potency, µM (top dose mostly 57.4 µM), for the others: at the highest dose activity, negative = inhibition, most hits filed as inhibitors; also: nearly all actives have a fitted effect of over 55% in size
Target sequence (P10636 561-689 P618L limits assumed): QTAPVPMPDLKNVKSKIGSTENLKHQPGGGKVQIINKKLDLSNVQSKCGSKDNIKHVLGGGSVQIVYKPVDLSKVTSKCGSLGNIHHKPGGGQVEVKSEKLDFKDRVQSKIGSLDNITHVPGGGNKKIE
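In this qHTS, human K18 P301L tau is incubated with compound and heparin for 6 hr at 37 C, and Thioflavin T fluorescence then reports fibril load.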
RORgamma inh = qHTS for inhibitors of ROR gamma transcriptional activity | Nuclear receptor ROR-gamma (Mus musculus), P51450 | Drosophila S2 Gal4-RORgamma UAS-luciferase reporter, 20 h | Potency, µM (top dose mostly 53.6 µM), for inactives: at the top dose activity change, negative = inhibition, usual class: inhibitors | 5.4% of 310,000 active | AID 2551, 2010; also: nearly all actives have a fitted effect of over 60% in size
Target sequence (P51450 whole entry, looked up, the tested form may be a part): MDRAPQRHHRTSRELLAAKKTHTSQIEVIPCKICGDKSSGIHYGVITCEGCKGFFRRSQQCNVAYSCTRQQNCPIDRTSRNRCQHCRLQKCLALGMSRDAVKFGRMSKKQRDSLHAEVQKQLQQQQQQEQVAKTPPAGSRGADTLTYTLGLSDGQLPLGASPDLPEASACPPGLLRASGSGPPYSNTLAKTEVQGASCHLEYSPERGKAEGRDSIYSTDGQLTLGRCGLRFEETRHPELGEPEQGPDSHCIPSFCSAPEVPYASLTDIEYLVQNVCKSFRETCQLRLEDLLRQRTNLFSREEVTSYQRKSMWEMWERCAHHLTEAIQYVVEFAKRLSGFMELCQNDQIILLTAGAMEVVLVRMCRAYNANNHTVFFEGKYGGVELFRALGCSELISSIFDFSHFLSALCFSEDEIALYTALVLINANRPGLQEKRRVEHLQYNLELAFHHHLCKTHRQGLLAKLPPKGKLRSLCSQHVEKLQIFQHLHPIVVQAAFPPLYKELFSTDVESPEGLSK
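Luminescence from a UAS-regulated Photinus luciferase reporter in stably transfected Drosophila Schneider cells is measured; decreased signal marks ROR gamma inhibition. Fusion expression is induced by 700 uM copper sulfate for 20 hr.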
Tau FP inhib = qHTS for Inhibitors of Tau Fibril Formation, Fluorescence Polarization; Microtubule-associated protein tau (Homo sapiens), P10636; K18 P301L tau heparin fibrillization, Alexa594 FP, 6 h; Potency, µM (series often up to 57.7 µM), for inactives: at the highest dose activity, negative = inhibition, usual class: inhibitors; 0.39% of 280,000 active; AID 1468, 2008; also: nearly all actives have a fitted effect of over 55% in size
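Human tau K18 […] P301L fragment, 15 uM unlabeled plus 0.24 uM Alexa 594-labeled tau (final), with compound and 20 uM heparin in 100 mM sodium acetate pH 7; 6 hr at 37 C, then Alexa 594 FP read.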
Active calls of the source: *; ? = inconclusive; · = not tested or not shown; [ ] = another dose, or the depositor's remark. Compounds with a hit are over-represented: about 7.3% of the library has one in this group of screens. Calls follow the shape of the dose curve; as a rule, active = well fitted curve in the direction sought with a large enough effect; inconclusive = small, poorly fitted or top-dose-only effect, or another doubt; inactive = no such curve, though single readings can be large; an effect the other way counts as inactive or inconclusive. % is scaled to controls: 0 for no effect and ±100 for the full control effect; potency is read from the fitted curve at half-maximal effect.

SMILES | Gal4-VP16 FLuc | Tau fluor cs | Tau fibril ThT | RORgamma inh | Tau FP inhib
O=c1oc2ccccc2cc1-c1cn2ccccc2n1 | 2.24µM* | -9.7% | ? | 1µM* | 0.6%
CCCC(=O)Nc1ccccc1NC(=O)CCC | 3.0% | 0.9% | 4.1% | -0.1% | 4.9%
COc1cccc(CNC(=O)Cn2c(C)c3cnn(-c4ccccc4)c(=O)c3c2C)c1 | · | -11.2% | 0.2% | · | -12.2%
Cc1nc2c(-c3ccc(Cl)cc3)c(C)[nH]n2c(=O)c1Cc1ccccc1 | ? | -4.2% | -9.4% | 1.41µM* | 7.9%
Cc1nnc(NC(=O)c2cc3ccccc3o2)s1 | 3.5% | · | · | ? | ·
CCOc1ccc(CN2C(=O)C(=O)c3cccc(C)c32)cc1OC | · | -14.8% | ? | · | -3.7%
Cc1ccc(S(=O)(=O)c2ccc(C)cc2)cc1 | 7.9% | -7.3% | -1.6% | 27.8% | -11.0%
CCCCn1c(SCC(=O)NCc2ccccc2)nc2ccc(N3CCOCC3)cc2c1=O | ? | -8.9% | -13.5% | ? | 8.2%
COc1cccc(/C=N/NC(=O)C(=O)N2CCCCCC2)c1O | 10µM* | · | · | 7.94µM* | ·
CCCC(=O)N1CCN(c2ccc(NC(=O)c3ccc4c(c3)OCCO4)cc2)CC1 | 6.0% | · | · | 10.0% | ·
O=C(CSc1nc2ccccc2s1)N/N=C/c1ccco1 | 23.7% | 0.4% | -12.5% | -34.8% | 1.7%
O=C(NC1CCCCC1)N1CCCCCC1 | 2.4% | -1.3% | -0.4% | -5.3% | 5.7%
COc1ccccc1-n1cc(-c2ccccc2)[nH]c1=S | 20µM* | · | · | 3.98µM* | ·
Cn1nnc(NC(=S)NC(=O)c2cc3ccccc3o2)n1 | 6.31µM* | 10.3% | 1.0% | 1.12µM* | -0.8%
COc1ccc(-n2c(NC(=O)c3ccc(Br)o3)c(C#N)c3nc4ccccc4nc32)cc1 | ? | ? | 14.1µM* | -6.0% | -12.3%
CSc1nc2nc3c(cc2c(=O)n1-c1ccccc1C)CCCC3 | 5.01µM* | -2.0% | -5.3% | -15.3% | -2.8%
Cc1ccc(-c2nn(-c3ccccc3)cc2/C=N/NC(=O)c2ccncc2)o1 | 11.2µM* | ? | -3.1% | 2.82µM* | -14.6%
CC[N+]1(C)C2CCC1CC(OC(=O)[C@H]1CCC(C(=O)OC3CC4CCC(C3)[N+]4(C)CC)(c3ccccc3)c3ccccc31)C2 (some centres not stated) | · | -2.7% | 9.8% | · | -0.5%
COc1ccc(OC)c2c1C(=O)C(Cl)=C(Cl)C2=O | 5.01µM* | ? | 4.47µM* | 5.01µM* | 17.8µM*
Oc1ccc(N=Nc2ccccc2)cc1 | -12.3% | · | · | -1.7% | ·
C=CCSSSCC=C | -5.1% | 6.4% | 9.2% | -7.1% | -0.6%
Cc1noc(C)c1C(=O)Nc1nnc(-c2ccccc2)s1 | ? | -2.9% | -16.5% | 11.2µM* | 8.6%
O=C(O/N=C/c1ccc(Cl)cc1)C1CCCCC1 | -3.9% | · | · | 1.9% | ·
Cn1c2c(c(=O)n(C)c1=O)C(c1ccccc1F)C(C#N)=C(N)O2 (configuration not stated) | -6.4% | -18.6% | 20µM* | -8.3% | ?
COc1ccccc1N1CCN(C2=Nc3cccc4cccc2c34)CC1 | ? | -19.4% | ? | 15.8µM* | 0.7%
SMILES | Gal4-VP16 FLuc | Tau fluor cs | Tau fibril ThT | RORgamma inh | Tau FP inhib
COc1ccc(SCC(CC(C)C)N2CCN(CCc3ccccc3)CCC2=O)cc1 (configuration not stated) | ? | · | · | 12.7% | ·
N#C/C(C(=O)c1ccccc1)=C1/SC=C(N)N1c1ccccc1 | -2.1% | -29.3% | 28.2µM* | 7.8% | ?
COc1cc2[nH]c3c(Cl)ncnc3c2cc1OC | -20.0% | -16.0% | ? | -3.4% | 0.8%
CC(=O)Nc1ccc(OC(=O)c2ccc(Br)c([N+](=O)[O-])c2)cc1 | ? | ? | 25.1µM* | ? | ?
S=c1[nH]nc(CSCc2ccccc2Cl)n1-c1ccccc1 | 6.31µM* | -10.3% | -11.5% | 1µM* | 1.8%
CC(C)(C)c1ccc(C(=O)Nc2ccc(C(=O)N3CCOCC3)cc2)cc1 | -6.9% | · | · | 2.1% | ·
COc1cccc(N2CCN(C(=O)c3ccc(CS(=O)c4cccc(Cl)c4)o3)CC2)c1 (configuration not stated) | · | -7.1% | -6.4% | · | 7.8%
COc1ccc(NC(=O)CSc2nnc(-c3ccc(C)cc3)o2)cc1 | · | 14.0% | -0.9% | · | -7.2%
N#C/C(=C\c1ccc(O)c(O)c1)C(=O)Nc1ccccc1 | ? | ? | 12.6µM* | ? | 12.8%
N#Cc1ccccc1Cn1c(SCC(=O)NCc2ccccc2)nc2ccccc21 | · | -13.5% | -8.4% | · | -1.6%
Cc1cc(OCC(=O)Nc2sc3c(c2C#N)CCC(C)C3)ccc1Cl (configuration not stated) | · | -5.1% | ? | · | -2.4%
O=C(N/C(=C/c1cccnc1)C(=O)N1CCCCCC1)c1cccc(Br)c1 | ? | · | · | 10µM* | ·
Cc1ccc2nc3nc4ccc[nH]c4cc3c2c1 | 1.8%[10 µM] | -8.2%[11.6 µM] | -7.5%[11.5 µM] | ? | -0.5%[11.6 µM]
CCCn1c(O)c(/C=C2\C=NN=C2c2ccccc2)sc1=S | -20.4% | ? | -12.8% | -16.9% | 17.8µM*
CCNc1ncc2nc(CCc3ccccc3)c(=O)n(Cc3cccc(OC)c3)c2n1 | -23.0% | · | · | -37.4% | ·
Cc1nc2cc(NC(=O)c3ccco3)ccc2n1C | ? | · | · | 15.8µM* | ·
CCCCc1ccc(-n2nc3cc(Cl)c(NC(=O)c4ccc(OC)cc4)cc3n2)cc1 | · | -3.1% | -6.6% | · | -1.9%
Cc1cccc(/C=C2\CS/C(=C\c3cccc(C)c3)C2=O)c1 | 12.2% | -18.8% | 3.55µM* | -7.3% | -2.9%
Cc1cc2c(cc1Cl)C(c1ccccc1C)CC(=O)O2 (configuration not stated) | 2.0% | ? | -17.7%[81.4 µM] | -39.0% | -17.5%[81.3 µM]
CCc1ccc(NC(=O)CSc2nc3nc(C)cc(C)n3n2)cc1 | 1.12µM* | -7.1% | -3.1% | 36.1% | -5.3%
Cc1cc(Nc2ccc3ccccc3c2)n2ncnc2n1 | ? | -12.2% | -20.2% | 6.31µM* | 0.1%
Cc1ccccc1N1CCN(S(=O)(=O)CC23CCC(CC2NC(=O)C(N)CCS(C)(=O)=O)C3(C)C)CC1 (configuration not stated) | -1.7% | · | · | 17.1% | ·
O=C(O)c1cc(O)c2c(c1)[C@H]([C@H]1c3cc(C(=O)O)cc(O)c3C(=O)c3c(O[C@@H]4OC(CO)C(O)C(O)C4O)cccc31)c1cccc(O[C@@H]3OC(CO)C(O)C(O)C3O)c1C2=O (some centres not stated) | -19.3% | ? | 22.4µM* | -35.8% | ?
CCCCCc1ccc(OCCCC[n+]2ccccc2)c(CCCCC)c1 | -1.9% | 6.3% | -16.2% | ? | 4.2%
CC(C)(C)OC(=O)N1CCN(c2ccc([N+](=O)[O-])cc2)CC1 | -1.4% | -13.8% | 3.98µM* | ? | -1.9%

Compound activity from PubChem.
